According to PubChem BioAssay (EPA / NIEHS):
Several values for one entry are separate records, joined by “and”; a condition that tells them apart may be missing. Identical values can stand only once. Results filed as inconclusive are left out. A structure can be active in one record and inactive in another. Activity calls are given as the source filed them. Rule for the calls, unless noted: active = hit-call score of the fitted dose curve at least 0.9, where 1 is the maximum; inconclusive = response in the unintended direction; inactive = score below 0.9.

Columns and labels:
[1] = molecular target: chicken Estrogen Receptor (ERa), ESR1 (gene 396099) (UniProt P06212); assay: ATG_chERa_XSP2: Attagene TRANS-FACTORIAL Multi-Species (XSP2) HepG2 Assay for chicken Estrogen Receptor (ERa) (AID 2283817);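 note: actives raise reporter signal above DMSO so AC50 reflects ER activation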
In short: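 Readout: fluorescent reporter-transcript fragments resolved by capillary electrophoresis after RT-PCR and HpaI cut. Chicken ERa-Gal4 fusion in transiently transfected HepG2, dosed for 24 h; activity taken as increase over DMSO baseline.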

[2] = tested on: zebrafish Estrogen Receptor (ER2a), gene 317734; assay: ATG_zfER2a_XSP2: Attagene TRANS-FACTORIAL Multi-Species (XSP2) HepG2 Assay for zebrafish Estrogen Receptor (ER2a) (AID 2283818);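 note: hits raise reporter mRNA so AC50 reflects activation of zebrafish ER2a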
In short: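 Multiplexed trans-reporter readout: RT-PCR then capillary electrophoresis of reporter transcripts after 24 h compound treatment. Human HepG2 carries transfected zebrafish ER2a-Gal4 chimera; 3 nM 6-alpha-fluorotestosterone plus 1.5 nM norgestrel present. Induction scored against DMSO.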

[3] = tested on: chicken Androgen Receptor (AR), gene 422165; assay: ATG_chAR_XSP2: Attagene TRANS-FACTORIAL Multi-Species (XSP2) HepG2 Assay for chicken Androgen Receptor (AR) (AID 2283819);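 note: hits raise reporter mRNA above DMSO so potency is for activation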
In short: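 Readout is reporter mRNA induction via RT-PCR/capillary electrophoresis after 24 h chemical exposure, positive direction relative to DMSO. Transiently transfected HepG2 express chimeric chicken AR–GAL4; AR stimulated by 3 nM 6-alpha-fluorotestosterone and 1.5 nM norgestrel.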

[4] = tested on: zebrafish Androgen Receptor (AR), gene 100005148; assay: ATG_zfAR_XSP2: Attagene TRANS-FACTORIAL Multi-Species (XSP2) HepG2 Assay for zebrafish Androgen Receptor (AR) (AID 2283825);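 note: hits raise reporter mRNA above DMSO so AC50 reflects agonist-type gain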
In short: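 After 24 h compound exposure in medium with 3 nM 6-alpha-fluorotestosterone plus 1.5 nM norgestrel, HepG2 cells carrying zebrafish AR–GAL4 reporter constructs were assessed for reporter mRNA gain by RT-PCR and capillary electrophoresis.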

[5] = tested on: frog Estrogen Receptor (ER2), gene 100174814; assay: ATG_frER2_XSP2: Attagene TRANS-FACTORIAL Multi-Species (XSP2) HepG2 Assay for frog Estrogen Receptor (ER2) (AID 2283828)
In short: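 Cells were transfected with reporter constructs under GAL4-UAS control, dosed with chemicals for 24 h, then lysed for RNA; the frog ER2-driven reporter mRNA was quantified by capillary electrophoresis of labeled PCR fragments, with activity fitted upward from DMSO.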

[6] = molecular target: mouse Peroxisome Proliferator-activated Receptor gamma (PPARg), Pparg (gene 19016) (UniProt P37238); assay: ATG_mPPARg_XSP2: Attagene TRANS-FACTORIAL Multi-Species (XSP2) HepG2 Assay for mouse Peroxisome Proliferator-activated Receptor gamma (PPARg) (AID 2283830);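 note: hits are gains in reporter mRNA above DMSO so AC50 marks activation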
In short: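 Multiplexed TRANS reporter readout: after 24 h chemical exposure of transfected HepG2 cells (with 3 nM 6-alpha-fluorotestosterone, 1.5 nM norgestrel present), RNA reverse-transcribed, amplified, 6-FAM-labelled and resolved by capillary electrophoresis; mouse PPARg-Gal4 induction scored against DMSO.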

[7] = molecular target: Nuclear receptor subfamily 1 group I member 2 (Mus musculus) (UniProt O54915); assay: ATG_mPXR_XSP2: Attagene TRANS-FACTORIAL Multi-Species (XSP1) HepG2 Assay for mouse Pregnane X Receptor (PXR) (AID 2283831)
In short: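 Human liver HepG2 cells expressing exogenous receptor-GAL4 chimeras were exposed to test chemicals for 24 h. Induction of reporter mRNA was scored as gain of fluorescence signal over DMSO controls.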

[8] = tested on: zebrafish Peroxisome Proliferator-activated Receptor gamma (PPARg), gene 557037; assay: ATG_zfPPARg_XSP2: Attagene TRANS-FACTORIAL Multi-Species (XSP2) HepG2 Assay for zebrafish Peroxisome Proliferator-activated Receptor gamma (PPARg) (AID 2283833);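 note: reporter mRNA from a zebrafish PPARg GAL4 chimera measured by RT-PCR and capillary electrophoresis; actives increase reporter signal over DMSO so AC50 reflects activation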
In short: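 Cell-based transactivation of a chimeric zebrafish PPARg-GAL4 receptor was assessed in transiently transfected HepG2 cells after 24 h of treatment. Reporter mRNA induction, detected fluorescently after RT-PCR, was analysed in the positive direction against DMSO.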

[9] = ATG_M_61_XSP2: Attagene TRANS-FACTORIAL Multi-Species (XSP2) HepG2 Assay for M61 Transcription Factor (Internal Marker) (AID 2283835; active = hit-call score of the fitted dose curve at least 0.9, where 1 is the maximum; inactive = score below 0.9;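 note: active means a rise in signal above the DMSO baseline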)
In short: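 Transient MRTU transfection of human HepG2; 24 h chemical dosing with 3 nM 6-alpha-fluorotestosterone + 1.5 nM norgestrel added for AR stimulation. RNA isolated, RT, PCR, FAM-labelled, HpaI cut, CE read. Positive direction vs DMSO.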

[10] = molecular target: frog Thyroid hormone Receptor alpha (TRa), thra-a (gene 397942) (UniProt P15204); assay: ATG_frTRa_XSP2: Attagene TRANS-FACTORIAL Multi-Species (XSP2) HepG2 Assay for frog Thyroid hormone Receptor alpha (TRa) (AID 2283839);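 for AC50: AC50 reflects induction of frog TRa-driven reporter mRNA above DMSO baseline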
In short: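 Frog thyroid receptor alpha was tested as an exogenous NR-Gal4 fusion in transiently transfected HepG2 cells. After 24 h chemical treatment, reporter mRNA induction was quantified by RT-PCR and capillary electrophoresis, with gain-of-signal analysed relative to DMSO.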

[11] = molecular target: Estrogen receptor (Homo sapiens) (UniProt P03372); assay: ATG_hERa_XSP2: Attagene TRANS-FACTORIAL Multi-Species (XSP2) HepG2 Assay for human Estrogen Receptor (ERa) (AID 2283827)
In short: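 Trans-activation of exogenous human ERa-Gal4 chimera read in HepG2 as reporter transcript after 24 h exposure; medium included 3 nM 6-alpha-fluorotestosterone and 1.5 nM norgestrel. Quantified by RT-PCR with capillary electrophoresis, positive-direction fitting against DMSO.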

[12] = molecular target: Peroxisome proliferator-activated receptor gamma (Homo sapiens) (UniProt P37231); assay: ATG_hPPARg_XSP2: Attagene TRANS-FACTORIAL Multi-Species (XSP2) HepG2 Assay for human Peroxisome Proliferator-activated Receptor gamma (PPARg) (AID 2283829);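 note: actives raise reporter mRNA above DMSO so AC50 reflects PPARg activation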
In short: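 Multiplexed transactivation in transfected HepG2 liver cells. Gal4-chimeric receptor activity reported as induced reporter transcript after 24 h.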

[13] = molecular target: zebrafish Thyroid Hormone Receptor alpha (TRa), thraa (gene 30670) (UniProt Q98867); assay: ATG_zfTRa_XSP2: Attagene TRANS-FACTORIAL Multi-Species (XSP1) HepG2 Assay for zebrafish Thyroid Hormone Receptor alpha (TRa) (AID 2283832);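 note: actives raise zebrafish TRa-Gal4 reporter transcript above DMSO baseline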
In short: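 Readout is reporter mRNA induction, quantified by RT-PCR and capillary electrophoresis with fluorescent labelling, after 24 h compound exposure of transiently transfected HepG2 cells carrying NR-Gal4 chimera reporters. Activity fitted upward relative to DMSO.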

[14] = tested on: turtle Thyroid Hormone Receptor, alpha (TRa), gene 101949057; assay: ATG_trTRa_XSP2: Attagene TRANS-FACTORIAL Multi-Species (XSP1) HepG2 Assay for turtle Thyroid Hormone Receptor, alpha (TRa) (AID 2283834);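 note: hits raise reporter mRNA over the DMSO baseline so AC50 marks activators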
In short: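 Gain-of-signal reporter transcription measured in transiently transfected HepG2 at 24 h post-dose. Fluorescent RT-PCR products were resolved by capillary electrophoresis and compared with DMSO vehicle.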

[15] = molecular target: zebrafish Thyroid Hormone Receptor beta (TRb), thrb (gene 30607) (UniProt Q9PVE4); assay: ATG_zfTRb_XSP2: Attagene TRANS-FACTORIAL Multi-Species (XSP1) HepG2 Assay for zebrafish Thyroid Hormone Receptor beta (TRb) (AID 2283836);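 for AC50: potency for induction of reporter signal above DMSO so agonist direction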
In short: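 Reporter transcripts were measured by RT-PCR with fluorescent primer extension and capillary electrophoresis, 24 h after chemical dosing of transiently transfected HepG2 cells. Activity was scored as upward signal versus DMSO baseline.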

[16] = ATG_XTT_Cytotoxicity_XSP2: Cytotoxicity Assessment in the Attagene TRANS-FACTORIAL Multi-Species (XSP2) HepG2 Assay (AID 2283837)
In short: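 XTT-based cell number read-out in human HepG2 liver cells carrying transfected reporter units, measured 24 h after chemical dosing. Activity is signal loss versus DMSO baseline.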

[17] = tested on: frog Androgen Receptor (AR), gene 399456; assay: ATG_frAR_XSP2: Attagene TRANS-FACTORIAL Multi-Species (XSP2) HepG2 Assay for frog Androgen Receptor (AR) (AID 2283824);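 note: reporter mRNA from GAL4-UAS units driven by Xenopus AR-Gal4 chimera; actives raise reporter signal above DMSO so AC50 reflects agonist-like induction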
In short: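 Reporter transcript induction, read by RT-PCR with fluorescent capillary electrophoresis, in human liver HepG2 cells carrying an exogenous Xenopus AR-Gal4 fusion and GAL4-driven reporters; chemical exposure 24 hours, activity scored upward against DMSO controls.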

[18] = molecular target: human Thyroid hormone Receptor alpha (TRa), THRA (gene 7067) (UniProt P10827); assay: ATG_hTRa_XSP2: Attagene TRANS-FACTORIAL Multi-Species (XSP2) HepG2 Assay for human Thyroid hormone Receptor alpha (TRa) (AID 2283838)
In short: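 Gain-of-signal in reporter mRNA, relative to DMSO, after 24 h dosing of transfected HepG2; quantitation by RT-PCR fragment analysis on capillary electrophoresis.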

[19] = molecular target: human Androgen Receptor (AR), AR (gene 367) (UniProt P10275); assay: ATG_hAR_XSP2: Attagene TRANS-FACTORIAL Multi-Species (XSP2) HepG2 Assay for human Androgen Receptor (AR) (AID 2283820)
In short: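 Reporter transcripts were measured by RT-PCR and capillary electrophoresis 24 h post-dosing, with gain of signal fitted against DMSO. Transiently transfected HepG2 cells expressed chimeric NR-Gal4 on GAL4-UAS reporters, with AR stimulated by 3 nM 6-alpha-fluorotestosterone and 1.5 nM norgestrel.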

[20] = ATG_M_19_XSP2: Attagene TRANS-FACTORIAL Multi-Species (XSP2) HepG2 Assay for M32 Transcription Factor (Internal Marker) (AID 2283822)
In short: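 Internal background marker in a multi-species nuclear receptor TRANS panel: transfected HepG2 cells exposed 24 h, with 3 nM 6-alpha-fluorotestosterone and 1.5 nM norgestrel present. Readout is RT-PCR of reporter transcripts resolved by capillary electrophoresis, gain-of-signal versus DMSO.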

Measured: AC50

Chain of human Thyroid hormone Receptor alpha (TRa), THRA (gene 7067) (P10827 whole entry, looked up, the tested form may be a part): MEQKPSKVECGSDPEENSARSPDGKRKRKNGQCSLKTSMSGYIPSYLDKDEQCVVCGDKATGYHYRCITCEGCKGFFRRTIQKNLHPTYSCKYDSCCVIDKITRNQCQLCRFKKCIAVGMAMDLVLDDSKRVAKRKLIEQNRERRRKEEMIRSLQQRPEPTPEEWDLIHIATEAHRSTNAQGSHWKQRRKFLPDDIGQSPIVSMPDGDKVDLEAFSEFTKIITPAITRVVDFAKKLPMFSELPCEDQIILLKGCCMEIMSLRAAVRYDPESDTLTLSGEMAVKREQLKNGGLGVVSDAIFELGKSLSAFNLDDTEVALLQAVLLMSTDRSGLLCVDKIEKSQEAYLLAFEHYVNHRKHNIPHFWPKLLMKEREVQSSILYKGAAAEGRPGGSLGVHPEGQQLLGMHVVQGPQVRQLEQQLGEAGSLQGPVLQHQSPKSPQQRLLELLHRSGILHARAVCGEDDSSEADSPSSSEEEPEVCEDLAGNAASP
Chain of zebrafish Thyroid Hormone Receptor beta (TRb), thrb (gene 30607) (Q9PVE4 whole entry, looked up): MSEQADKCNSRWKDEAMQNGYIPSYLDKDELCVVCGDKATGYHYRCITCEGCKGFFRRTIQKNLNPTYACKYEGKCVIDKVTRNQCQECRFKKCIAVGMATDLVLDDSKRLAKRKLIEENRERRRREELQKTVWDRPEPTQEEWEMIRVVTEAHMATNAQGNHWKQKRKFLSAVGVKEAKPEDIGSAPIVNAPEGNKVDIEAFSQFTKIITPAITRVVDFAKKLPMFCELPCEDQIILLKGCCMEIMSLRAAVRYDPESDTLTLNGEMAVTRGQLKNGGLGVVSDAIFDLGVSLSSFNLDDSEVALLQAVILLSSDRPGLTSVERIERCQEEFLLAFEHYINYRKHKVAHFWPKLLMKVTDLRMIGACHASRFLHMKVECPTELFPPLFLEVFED
Chain of Nuclear receptor subfamily 1 group I member 2 (Mus musculus) (O54915 whole entry, looked up, the tested form may be a part): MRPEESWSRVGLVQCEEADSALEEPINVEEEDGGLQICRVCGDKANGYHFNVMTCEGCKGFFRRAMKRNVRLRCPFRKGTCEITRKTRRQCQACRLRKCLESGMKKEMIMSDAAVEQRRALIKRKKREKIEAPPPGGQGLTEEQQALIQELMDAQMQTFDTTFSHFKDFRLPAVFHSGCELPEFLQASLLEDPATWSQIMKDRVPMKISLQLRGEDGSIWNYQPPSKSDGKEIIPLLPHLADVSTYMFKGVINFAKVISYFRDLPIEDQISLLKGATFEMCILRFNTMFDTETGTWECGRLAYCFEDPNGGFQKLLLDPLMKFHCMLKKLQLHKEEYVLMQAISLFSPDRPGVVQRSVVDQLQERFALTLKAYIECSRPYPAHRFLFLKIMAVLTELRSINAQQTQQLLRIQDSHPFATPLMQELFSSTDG
Chain of zebrafish Thyroid Hormone Receptor alpha (TRa), thraa (gene 30670) (Q98867 whole entry, looked up, the tested form may be a part): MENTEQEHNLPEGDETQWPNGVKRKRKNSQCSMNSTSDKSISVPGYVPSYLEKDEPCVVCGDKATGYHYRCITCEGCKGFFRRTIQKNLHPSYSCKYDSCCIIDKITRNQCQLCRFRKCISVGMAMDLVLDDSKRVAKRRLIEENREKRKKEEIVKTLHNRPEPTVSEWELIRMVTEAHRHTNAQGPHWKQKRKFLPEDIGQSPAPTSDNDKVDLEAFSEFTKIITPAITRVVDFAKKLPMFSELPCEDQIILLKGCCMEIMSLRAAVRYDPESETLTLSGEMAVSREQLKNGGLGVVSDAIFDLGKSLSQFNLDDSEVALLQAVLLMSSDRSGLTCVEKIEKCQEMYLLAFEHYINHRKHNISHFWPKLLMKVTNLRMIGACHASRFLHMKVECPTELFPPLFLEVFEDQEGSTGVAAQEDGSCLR
Chain of chicken Estrogen Receptor (ERa), ESR1 (gene 396099) (P06212 whole entry, looked up, the tested form may be a part): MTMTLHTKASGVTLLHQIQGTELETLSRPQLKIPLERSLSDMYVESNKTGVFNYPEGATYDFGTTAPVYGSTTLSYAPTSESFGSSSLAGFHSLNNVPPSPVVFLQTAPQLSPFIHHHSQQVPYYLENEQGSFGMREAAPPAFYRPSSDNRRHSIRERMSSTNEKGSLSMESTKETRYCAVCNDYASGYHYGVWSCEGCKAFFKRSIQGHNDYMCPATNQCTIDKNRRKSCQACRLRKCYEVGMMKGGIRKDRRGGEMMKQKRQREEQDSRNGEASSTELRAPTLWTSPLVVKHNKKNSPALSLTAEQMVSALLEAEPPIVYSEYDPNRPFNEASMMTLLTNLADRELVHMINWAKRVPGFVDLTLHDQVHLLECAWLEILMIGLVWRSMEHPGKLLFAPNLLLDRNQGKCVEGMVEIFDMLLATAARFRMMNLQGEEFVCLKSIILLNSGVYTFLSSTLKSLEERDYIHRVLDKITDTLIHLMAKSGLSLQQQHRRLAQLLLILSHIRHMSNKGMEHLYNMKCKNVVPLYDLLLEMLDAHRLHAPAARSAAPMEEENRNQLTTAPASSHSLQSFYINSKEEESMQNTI
Chain of mouse Peroxisome Proliferator-activated Receptor gamma (PPARg), Pparg (gene 19016) (P37238 whole entry, looked up, the tested form may be a part): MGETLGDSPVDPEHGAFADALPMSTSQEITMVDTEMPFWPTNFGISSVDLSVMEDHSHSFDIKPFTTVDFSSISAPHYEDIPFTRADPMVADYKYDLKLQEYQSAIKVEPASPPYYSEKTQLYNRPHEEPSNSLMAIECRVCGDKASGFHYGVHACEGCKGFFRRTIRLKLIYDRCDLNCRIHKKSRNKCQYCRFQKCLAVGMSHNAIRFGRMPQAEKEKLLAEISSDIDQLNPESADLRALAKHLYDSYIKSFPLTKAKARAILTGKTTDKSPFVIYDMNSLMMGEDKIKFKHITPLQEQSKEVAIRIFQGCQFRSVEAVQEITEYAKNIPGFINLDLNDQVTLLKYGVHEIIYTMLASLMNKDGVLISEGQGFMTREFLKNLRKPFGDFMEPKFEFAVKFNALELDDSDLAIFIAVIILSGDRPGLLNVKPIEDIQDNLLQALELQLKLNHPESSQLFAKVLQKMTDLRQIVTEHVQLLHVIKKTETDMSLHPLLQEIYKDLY
Chain of Peroxisome proliferator-activated receptor gamma (Homo sapiens) (P37231 whole entry, looked up, the tested form may be a part): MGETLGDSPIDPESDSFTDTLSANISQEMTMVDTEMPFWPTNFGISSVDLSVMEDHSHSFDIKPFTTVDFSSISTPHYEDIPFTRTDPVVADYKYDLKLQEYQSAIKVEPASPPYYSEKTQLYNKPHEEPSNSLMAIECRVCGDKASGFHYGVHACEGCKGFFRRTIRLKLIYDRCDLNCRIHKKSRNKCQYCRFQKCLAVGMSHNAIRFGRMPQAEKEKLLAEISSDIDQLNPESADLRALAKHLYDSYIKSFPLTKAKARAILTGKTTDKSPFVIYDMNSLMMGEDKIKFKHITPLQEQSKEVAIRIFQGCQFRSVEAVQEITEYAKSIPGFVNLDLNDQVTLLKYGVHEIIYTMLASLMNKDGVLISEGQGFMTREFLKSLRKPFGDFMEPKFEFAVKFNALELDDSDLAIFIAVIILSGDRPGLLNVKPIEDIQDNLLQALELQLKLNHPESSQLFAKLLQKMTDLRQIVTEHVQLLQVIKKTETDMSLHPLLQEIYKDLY
Chain of frog Thyroid hormone Receptor alpha (TRa), thra-a (gene 397942) (P15204 whole entry, looked up, the tested form may be a part): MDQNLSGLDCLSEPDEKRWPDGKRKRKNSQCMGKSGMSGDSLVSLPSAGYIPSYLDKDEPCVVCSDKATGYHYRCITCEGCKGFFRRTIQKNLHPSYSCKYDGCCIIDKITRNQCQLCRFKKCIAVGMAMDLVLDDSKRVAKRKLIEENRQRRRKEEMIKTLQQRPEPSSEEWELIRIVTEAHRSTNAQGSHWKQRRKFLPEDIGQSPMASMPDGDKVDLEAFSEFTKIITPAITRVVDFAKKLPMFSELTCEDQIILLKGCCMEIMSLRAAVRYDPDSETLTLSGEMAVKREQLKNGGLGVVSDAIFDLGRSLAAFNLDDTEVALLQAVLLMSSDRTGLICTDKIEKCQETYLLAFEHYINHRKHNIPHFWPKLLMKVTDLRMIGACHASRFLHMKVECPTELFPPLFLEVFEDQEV
Chain of Estrogen receptor (Homo sapiens) (P03372 whole entry, looked up, the tested form may be a part): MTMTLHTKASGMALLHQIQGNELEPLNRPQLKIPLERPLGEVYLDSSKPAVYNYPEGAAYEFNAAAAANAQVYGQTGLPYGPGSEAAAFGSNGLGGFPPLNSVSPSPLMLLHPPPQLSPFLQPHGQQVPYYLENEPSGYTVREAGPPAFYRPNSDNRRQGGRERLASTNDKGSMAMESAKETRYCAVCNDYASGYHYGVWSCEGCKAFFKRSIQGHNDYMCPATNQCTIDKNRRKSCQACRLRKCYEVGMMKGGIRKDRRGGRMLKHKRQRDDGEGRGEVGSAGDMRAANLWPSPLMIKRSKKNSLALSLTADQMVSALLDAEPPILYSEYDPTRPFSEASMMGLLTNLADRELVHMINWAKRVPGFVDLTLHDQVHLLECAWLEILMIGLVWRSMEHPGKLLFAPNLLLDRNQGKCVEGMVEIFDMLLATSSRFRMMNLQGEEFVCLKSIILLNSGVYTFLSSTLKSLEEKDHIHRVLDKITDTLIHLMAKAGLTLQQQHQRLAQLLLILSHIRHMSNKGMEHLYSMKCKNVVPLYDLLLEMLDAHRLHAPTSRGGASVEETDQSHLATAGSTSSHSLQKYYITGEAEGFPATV

CCCCC(CC)COC(=O)c1ccccc1C(=O)O (stereo not drawn)
active: [1] 27.2 µM | [5] 33.2 µM | [6] 18.2 µM | [7] 3.81 µM | [8] 59.8 µM
inactive: [2] | [3] | [4] | [9] | [10]

N[C@@H](Cc1cc(I)c(Oc2ccc(O)c(I)c2)c(I)c1)C(=O)O
inactive: [1] | [2] | [4] | [5] | [12] | [6] | [8] | [9] | [16]
active: [1] 4.3 µM | [2] 3.71 µM | [11] 351 nM and 1.72 µM | [5] 4.9 µM | [12] 6.33 µM | [6] 3.89 µM | [7] 22.7 µM | [13] 0.534 nM and 449 nM | [14] 0.636 nM and 73.3 nM | [15] 0.339 nM and 77 nM | [10] 0.185 nM and 197 nM

C#C[C@]1(O)CC[C@H]2[C@@H]3CCC4=CC(=O)CC[C@@H]4[C@H]3CC[C@@]21CC
inactive: [1] | [2] | [4] | [5] | [12] | [7] | [13] | [8] | [14] | [9] | [15] | [18] | [10]
active: [2] 0.318 µM | [17] 208 nM | [11] 114 nM and 35.2 nM

CC1(C)C(C=C(Cl)Cl)C1C(=O)OCc1cccc(Oc2ccccc2)c1 (stereo not drawn)
active: [1] 4.5 µM | [2] 18.6 µM | [11] 7.48 µM | [5] 34.8 µM | [7] 3.06 µM
not listed: [4] | [6] | [9] | [12] | [15] | [16]
inactive: all other assays above

CC(=O)S[C@@H]1CC2=CC(=O)CC[C@]2(C)[C@H]2CC[C@@]3(C)[C@@H](CC[C@@]34CCC(=O)O4)[C@H]12
active: [7] 0.483 µM
not listed: [3] | [4] | [6] | [8] | [16] | [17] | [19]
inactive: all other assays above

CC(C)(c1ccc(O)cc1)c1ccc(O)cc1
inactive: [5] | [12] | [6] | [8] | [14] | [9] | [15] | [10]
active: [1] 0.501 µM | [2] 2.65 µM | [13] 12.7 µM

CSC(=O)c1cccc2nnsc12
active: [12] 51.7 µM | [6] 20.5 µM
inactive: [1] | [2] | [3] | [4] | [11] | [5] | [12] | [6] | [7] | [14] | [9] | [15]
